Consider eleven molecules from PubChem BioAssay (Tox21).

Structures are written as SMILES. Records with an inconclusive call do not appear. Active and inactive are the calls of the source. Unless noted, calls come from the whole dose curve; as a rule, active = well fitted curve in the direction sought with a large enough effect in the repeat runs; inconclusive = weak or mixed curves; inactive = no such curve, though single readings can be large; an effect the other way counts as inactive or inconclusive.

Assay [1] can be described thus: qHTS assay to identify small molecule antagonists of the vitamin D receptor (VDR) signaling pathway - cell viability counter screen (AID 743225). Note: nearly all actives have a fitted effect of over 50% in size. The method in brief: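 Luminescent cell viability (CellTiter-Glo) in VDR-bla HEK 293T cells after 16 h compound exposure at 37C in the presence of 3 nM final 1-alpha,25-dihydroxy vitamin D3.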
Assay [2] in a line: qHTS assay to identify small molecule agonists of the NFkB signaling pathway (AID 1159509; active = well fitted curve in the direction sought with a large enough effect in the signal ratio in the repeat runs, not every such curve was filed as active; the % refers to the signal ratio; note: series mostly up to about 61 µM). Put shortly: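 After overnight attachment, reporter cells received test compounds, DMSO or positive controls and were incubated 5 hr at 37 C. FRET substrate was then added for 1.5 hr at room temperature before dual-emission fluorescence reading.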
(In general: Quantitative high-throughput screening tests each substance at several concentrations.)

Assay [3] is described as follows: qHTS assay to identify small molecule agonists of the NFkB signaling pathway - cell viability counter screen (AID 1159515; calls by dose curve; note: series mostly up to about 61 µM; nearly all actives have a fitted effect of over 55% in size). Put shortly: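 Luminescence from CellTiter-Glo (30 min, room temperature) gives viability, measured in the same wells as the beta-lactamase reporter read. Cells were NFkB-bla ME-180, 2,000 per well, treated 5 hr with compounds.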
Assay [4] is described as follows: qHTS assay to identify small molecule agonists of the endoplasmic reticulum stress response signaling pathway (AID 1159516; active = well fitted activation curve with a large enough effect in the signal ratio in the repeat runs, not every such curve was filed as active; the % refers to the signal ratio). The method in brief: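 Read-out is beta-lactamase cleavage of a FRET substrate (405 nm excitation; 460 and 530 nm emissions) in ESRE-bla HeLa cells after a 5 hr compound exposure at 37 C. Substrate incubation ran 2 hr at room temperature.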

Assay [5] is described as follows: qHTS assay to identify small molecule antagonists of the retinoid-related orphan receptor gamma (ROR-gamma) signaling pathway - cell viability counter screen (AID 1159520). Note: nearly all actives have a fitted effect of over 50% in size. The method in brief:
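Tet-on ROR gamma CHO cells (1,000/well) were plated 4 hr, given compounds in DMSO for 2 hr at 37 C, then induced with 1 uM final doxycycline for 16 hr. Viability was read as ATP by CellTiter-Glo luminescence after 30 min.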

Assay [6] deals with Nuclear receptor ROR-gamma (Homo sapiens) (UniProt P51449). The assay can be described thus: qHTS assay to identify small molecule antagonists of the retinoid-related orphan receptor gamma (ROR-gamma) signaling pathway (AID 1159521;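 note: CHO cells with doxycycline inducible ROR-gamma driving an RORE luciferase reporter; top concentration of the series differs between compounds; nearly all actives have a fitted effect of over 50% in size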). The method in brief: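 CHO cells expressing RORγ under a TET-on promoter, luciferase under RORE control. Dox 1 uM final, 16 h; compounds added 2 h prior. Luminescence decrease measured.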

The nature of assay [7]: qHTS assay to identify small molecule agonists of the AP-1 signaling pathway - cell viability counter screen (AID 1159525; calls by dose curve; note: nearly all actives have a fitted effect of over 55% in size; note: potency is the fitted concentration of half-maximal effect). The method in brief:
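ME-180 AP-1-bla, 2500 cells/well, Opti-MEM + 0.5% dialyzed FBS; overnight 37 °C; cpd 15-pt titration, 5 h 37 °C; CellTiter-Glo 30 min RT; luminescence read; normalised to TOAB and DMSO controls.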

Assay [8] addresses Retinoic acid receptor RXR-alpha (Homo sapiens) (UniProt P19793). Nature of the assay: qHTS assay to identify small molecule agonists of the RXR signaling pathway (AID 1159527; calls by dose curve; note: nearly all actives have a fitted effect of over 35% in size). The method in brief:
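Beta-lactamase reporter assay, agonist format. Engineered HEK 293T line, charcoal-stripped FBS at 2%, overnight (16 hr) exposure, fluorescence at 460 and 530 nm after 405 nm excitation.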

A short description of assay [9]: qHTS assay to identify small molecule agonists of the RXR signaling pathway - cell viability counter screen (AID 1159529). Note: nearly all actives have a fitted effect of over 50% in size. Note: potency is the fitted concentration of half-maximal effect. Put shortly: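 Same-well viability check after the LiveBLAzer FRET read: CellTiter-Glo added, luminescence measured after 30 min at room temperature. Reporter HEK 293T cells had been treated with compounds for 16 hr following a 5 hr preincubation.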

A short description of assay [10]: qHTS assay to identify small molecule antagonists of the retinoid acid receptor (RAR) signaling pathway - cell viability counter screen (AID 1159551). Note: nearly all actives have a fitted effect of over 35% in size. Put shortly: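 Luminescent ATP quantitation (CellTiter-Glo) gave cell viability in C3RL4 cells exposed to test chemicals for 6 h at 37 C alongside 1 uM final retinol.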
Assay [11] is described as follows: qHTS assay to identify small molecule antagonists of the retinoic acid receptor (RAR) signaling pathway (AID 1159552; note: nearly all actives have a fitted effect of over 50% in size). The method in brief: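 Readout: luciferase luminescence, 30 min post-reagent at RT. Setup: C3RL4 RARE reporter cells, compounds plus retinol 1 uM final, 6 hr incubation at 37 C and 5% CO2.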
Assay [12] is described as follows: qHTS assay to identify small molecule agonists of the retinoic acid receptor (RAR) signaling pathway (AID 1159553). Put shortly: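 Luminescence from a RARE-driven luciferase reporter in C3RL4 cells served as the read-out, measured after 30 min with detection reagent at room temperature. Compounds in DMSO were applied for 6 hr at 37 C following overnight seeding.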

Assay [13] can be described thus: qHTS assay to identify small molecule agonists of the vitamin D receptor (VDR) signaling pathway - cell viability counter screen (AID 743224). Note: nearly all actives have a fitted effect of over 50% in size. Note: potency is the fitted concentration of half-maximal effect. The method in brief:
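Luminescence from CellTiter-Glo, read after 30 min at room temperature, reports viability of VDR-bla cells treated with compounds for 16 h at 37C in the wells used for the beta-lactamase FRET read.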

Assay [14] can be described thus: qHTS assay to identify small molecule agonists of the AP-1 signaling pathway (AID 1159526; calls by dose curve).

Chain of Retinoic acid receptor RXR-alpha (Homo sapiens) (P19793 whole entry, looked up): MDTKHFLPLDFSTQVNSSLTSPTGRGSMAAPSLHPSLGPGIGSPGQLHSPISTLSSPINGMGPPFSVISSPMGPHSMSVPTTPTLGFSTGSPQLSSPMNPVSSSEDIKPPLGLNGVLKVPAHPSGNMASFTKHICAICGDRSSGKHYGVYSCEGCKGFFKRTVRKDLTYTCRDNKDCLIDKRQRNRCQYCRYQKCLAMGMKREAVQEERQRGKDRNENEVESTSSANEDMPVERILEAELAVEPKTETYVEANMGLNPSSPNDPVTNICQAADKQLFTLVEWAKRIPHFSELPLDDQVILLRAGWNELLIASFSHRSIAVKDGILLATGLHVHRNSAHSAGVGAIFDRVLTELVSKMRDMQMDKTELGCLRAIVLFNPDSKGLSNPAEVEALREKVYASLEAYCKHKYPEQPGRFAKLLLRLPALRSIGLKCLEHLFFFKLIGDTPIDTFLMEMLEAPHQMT

As to `COP(=S)(OC)Oc1cc(Cl)c(I)cc1Cl`, the Potency entry in assay [1], in assay [3], in assay [5], in assay [6], in assay [7] and in assay [8] was “inactive” in each case. In addition, the Potency result in assay [9], in assay [10], in assay [11] and in assay [12] was “inactive” throughout. The result in assay [2] and in assay [4] was inactive.
As to `CCN(C)N=O`, the Potency result in assay [13], in [3], in assay [5], in [7], in assay [8] and in [9] was “inactive” throughout. In addition, the Potency entry in assay [10], in [11] and in assay [12] was “inactive” throughout. For the same molecule, the molecule was classed as inactive in assay [2] and in [4].
For the molecule `CCCC(=O)Cl`, the Potency result in [13], in [1], in assay [3], in [5], in [6] and in assay [7] was “inactive” throughout. For the same molecule, the Potency result in assay [9], in [10] and in assay [12] was “inactive” in each case. Besides, the outcome in [2], in assay [4] and in assay [14] was inactive.
`CC(=O)c1cc2c(cc1C)C(C)(C)C(C)CC2(C)C` (stereo unspecified): the Potency was 49 µM (active) in assay [13], 49 µM (active) in assay [7] and 43.6 µM (active) in assay [9]. Also, the Potency result in assay [1], in assay [3] and in assay [5] was “inactive” each time. Moreover, the molecule was classed as inactive in assay [2] and in assay [4].
As for `CC[C@H]1C[C@H]2[C@@H]3CCC4=CC(=O)CC[C@@H]4[C@H]3CC[C@]2(C)[C@H]1O`, the Potency entry in assay [13], in assay [1], in [3], in assay [5], in [7] and in assay [9] was “inactive” in each case. For the same molecule, the Potency result in assay [10], in assay [11] and in assay [12] was “inactive” throughout. The molecule was classed as inactive in assay [2] and in assay [4].
With `CC1CC(CC2CCC(N)C(C)C2)CCC1N` (stereo unspecified), the Potency entry in [13], in [3], in [5], in assay [6], in assay [7] and in assay [8] was “inactive” throughout. Also, the Potency result in assay [10] and in [12] was “inactive” in each case. Also, the molecule was called inactive in [2] and in assay [4].
Take `O=C(O)C(F)(F)C(F)(F)C(F)(F)C(F)(F)C(F)(F)C(F)(F)C(F)(F)C(F)(F)C(F)(F)F`: the Potency entry in assay [1], in assay [3], in assay [5], in [6], in [7] and in [8] was “inactive” throughout. The Potency result in assay [10] and in assay [12] was “inactive” throughout. Further, the molecule was called inactive in [2] and in assay [4].
`ClCC(Br)CBr` (stereo unspecified): the Potency entry in assay [13], in assay [1], in assay [3], in assay [5], in assay [6] and in [7] was “inactive” each time. The Potency entry in assay [8], in assay [9], in assay [10] and in assay [12] was “inactive” throughout. The outcome in assay [2], in [4] and in assay [14] was inactive.
Regarding `C[N+](C)(C)CCCl`, the Potency entry in assay [13], in assay [1], in assay [3], in [5], in assay [6] and in [7] was “inactive” each time. Besides, the Potency entry in assay [8], in assay [9], in assay [10] and in [12] was “inactive” each time. Moreover, the result in assay [2], in assay [4] and in assay [14] was inactive.
With `BrCCCCBr`, the Potency result in [13], in assay [1], in assay [3], in assay [5], in assay [6] and in assay [7] was “inactive” in each case. Further, the Potency result in assay [9], in assay [10], in assay [11] and in assay [12] was “inactive” throughout. Moreover, the call in assay [2], in assay [4] and in [14] was inactive.
As for `CCBr`, the Potency result in assay [13], in [1], in assay [3], in [5], in [6] and in assay [7] was “inactive” in each case. For the same molecule, the Potency entry in assay [8], in [9], in assay [11] and in assay [12] was “inactive” throughout. Also, the result in [2], in [4] and in assay [14] was inactive.
